Test results: PubChem BioAssay AID836 (Columbia University Molecular Screening Center, 2007)
In all, about 91,000 compounds went through this assay and about 160 (0.18%) were called active.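 Rule for the calls: active = inhibition above the batch mean plus 3 SD and confirmed as a hit by visual image inspection (cut at about 30% in these data, passing the limit was not always enough); inconclusive = above the inhibition threshold but rejected on visual inspection; inactive = the rest.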 Shown is part of a subset that was picked to be rich in actives.

Assay: modifiers of F-actin cytoskeleton organization, primary screen, imaging, HUVEC, phalloidin staining, high-content imaging (AID 836)
Settings: HUVEC TNFa F-actin phalloidin imaging, at 2 µM, hits give high values

inhibition, inactive:
CCc1cccc2c(C=C(C#N)C#N)cn(CC(=O)N3CCCCC3)c12 9.3%
O=C(COc1ccc(Br)cc1F)NC1CCN(Cc2ccccc2)CC1 -0.2%
Cc1cc(N=CC2=C(O)CCCC2=O)no1 3.6%
Cc1nc(C)c(C(=O)N(c2ccc(C)c(C)c2)C(C(=O)NCc2ccco2)c2ccccc2)s1 (stereo unspecified) 29.1%
O=C(CSCc1c(Cl)cccc1Cl)NN1C(=O)c2ccccc2C1=O 11.9%
CCOC(=O)c1nn(-c2cccc(C)c2)cc1C(=O)c1ccccc1 5.4%
COC(=O)c1ccc(C(=O)OC)c(NC(=S)N2CCCCC2)c1 -4.3%
CCN(CC)C(=O)CSC1c2ccccc2C(=O)N1c1ccccc1 (stereo unspecified) -35.9%
O=C(Nc1ccccc1Cl)O/N=C(/c1ccccc1)c1ccccn1 -5.5%
Cc1c(Br)c([N+](=O)[O-])nn1C(C)C(=O)Nc1nccs1 (stereo unspecified) 7.3%
COc1ccc(Oc2c(Cl)cnn(-c3ccccc3)c2=O)cc1 -7.9%
Cc1c(C(=O)NCc2ccccc2)cnn1-c1ccccc1 -6.2%
CCCc1ccc(-c2c(C)sc(NC(=O)c3ccnn3C)c2C#N)cc1 10%
N=c1oc2ccccc2cc1C(=O)N/N=C/c1ccccc1 -3.7%
Cc1cc(=O)oc2cc(OC(C)C(=O)Nc3ccc(N4CCOCC4)cc3)ccc12 (stereo unspecified) 0.5%
CC1CC(C)CN(S(=O)(=O)c2cccc(C(=O)N3C(=O)c4cccc(N)c4C3=O)c2)C1 (stereo unspecified) -15.2%
COc1ccc(OC)c2sc(NC(=O)C3COc4ccccc4O3)nc12 (stereo unspecified) -2.9%
COc1ccc(-c2csc3nc(-c4ccccc4F)oc(=O)c23)cc1OC -3.2%
Cc1cccc(NC(=S)N2CCC(c3nc4ccccc4s3)CC2)c1 -9.4%
CCOC(=O)N1CCN(c2c(NCCCN3CCCC(C)C3)c(=O)c2=O)CC1 (stereo unspecified) 8.2%
C=CCn1c(-c2ccc(Cl)cc2)ccc(C#N)c1=O -30.7%
COc1ccc(CCN(C(=O)COc2ccccc2)c2nc(-c3ccccc3)cs2)cc1OC -22.5%
NC(=O)COc1ccc(/C=N/NC(=O)C2CCCN2S(=O)(=O)c2ccc(Cl)cc2)cc1 (stereo unspecified) -7.7%
O=C(Nc1cccc2ncccc12)C(Cl)(Cl)Cl 17.1%
N#CC1=C(N)N(c2ccc(F)cc2)C(=O)C1 -25.3%
NC(=O)C1(N2CCCCC2)CCN(C(=S)Nc2ccc(Cl)cc2)CC1 -20.4%
COc1ccc(Cl)cc1NC(=O)CN(C)C(=O)CNC(=O)C12CC3CC(CC(C3)C1)C2 16%
O=C(Nc1nc(-c2ccc3c(c2)OCO3)cs1)c1ccncc1 -6.9%
CCCCCOC(=O)NCCOC(=O)Nc1ccc(C(=O)OCC)cc1 8%
CC1=C(C(=O)Nc2ccc(Cl)cc2)C(c2ccco2)NC(=O)N1 (stereo unspecified) -60.1%
COc1cc(C(=O)NC(=S)NCc2ccco2)cc(OC)c1OC -26%
O=C(CNC(=O)c1ccccc1)NCC(=O)OCc1ccc(Cl)cc1 -29.4%
Cc1cccc(N(CC(=O)Nc2ccc(-c3nc4ccc(C)cc4s3)cc2)S(C)(=O)=O)c1 29.8%
CCOc1ccc(-c2c(C)n([O-])c3c([n+]2=O)CCCC3)cc1 -18.2%
O=C(O)c1ccccc1NC(=S)NC(NC(=O)c1ccccc1[N+](=O)[O-])C(Cl)(Cl)Cl (stereo unspecified) -20.2%
Fc1ccccc1COc1ccccc1CNCc1ccncc1 -4.1%
O=C(Nc1cc(C(F)(F)F)ccc1Cl)c1cc2nc3c(c(C(F)(F)F)n2n1)CCCC3 0.6%
COc1nc(-c2ccc(Cl)cc2)ccc1-c1noc(-c2cccs2)n1 19.6%
O=C(NN1C(=O)C2C3C=CC(C4CC34)C2C1=O)c1ccc(Cl)cc1 (stereo unspecified) -3.8%
O=C1c2ccccc2C(=O)N1CC1c2ccccc2CCN1S(=O)(=O)c1ccccc1 (stereo unspecified) 24.7%
COc1ccc(Nc2nc(-c3ccccc3)cs2)cc1 11.3%
O=C1c2oc3ccc(Br)cc3c(=O)c2C(c2cccc(F)c2)N1CCO (stereo unspecified) 7.4%
COc1ccccc1C(=O)NN1C(=O)C2C3C=CC(O3)C2C1=O (stereo unspecified) -1%
O=C(Nc1ccc(Cl)cc1)OCc1cc(-c2ccccc2)on1 -6.9%
CC(C)(C)NS(=O)(=O)c1ccc(NC(=O)NC2CCCCC2)cc1 2.8%
Cc1ccc(-c2nnc(-n3nnc4ccccc43)c3ccccc23)cc1 -2%
O=C1c2oc3ccccc3c(=O)c2C(c2cccc(O)c2)N1c1ccccn1 (stereo unspecified) -31.1%
COc1ccc(O)c(C(=O)c2cnc3onc(C(C)C)c3c2)c1 0.9%
N#C/C(=C(/O)COc1cccc2ccccc12)c1nc2ccccc2[nH]1 -7.4%
Cn1sc(NC(=O)c2ccccc2)nc1=O -7.1%
O=C(Cn1ccc([N+](=O)[O-])n1)NCc1cccs1 -5.1%
CCCNC(=S)NC1CC2CCCC(C1)N2CC(C)C (stereo unspecified) 14.2%
CC(=O)N1Cc2ccccc2CC1C(=O)O (stereo unspecified) -11.9%
O=C(CCc1ccc(S(=O)(=O)NC2CCCCC2)cc1)NCc1ccccc1 -16.8%
O=C1CN(c2nc(-c3ccccc3)c3cc(Br)ccc3n2)c2ccccc2N1 -17.8%
Cc1cccc(NC(=O)c2ccc(OCC(=O)NCc3ccccc3)cc2)c1C 4.9%
Cc1cc(OC(=O)c2ccc(Cl)cc2)cc(=O)n1C 2.4%
O=C(O)COc1ccc(-c2nccc(-c3cccs3)n2)cc1 29.5%
Cc1ccc(S(=O)(=O)N(CC(=O)NCCSC2CCCCC2)c2ccccc2F)cc1 1.5%
Cc1ccc(NC(=S)N/N=C2/CCCc3c(C)cc(C)cc32)cc1 13.9%
COc1ccc(C(=O)N2CCc3cc(OC)c(OC)cc3C2c2cccc([N+](=O)[O-])c2)cc1 (stereo unspecified) -0.9%
Cc1cccc(-n2cnc(C(=O)Nc3cccnc3)c2)n1 1.4%
N#C/C(=C1/CCCN1)c1ccccn1 -5.5%
COc1cc(/C=C(/NC(=O)c2ccccc2)C(=O)Nc2cccc(O)c2)c([N+](=O)[O-])cc1OC 7.4%
O=[N+]([O-])c1cccc(-c2nnc3c4ccccc4c4ccccc4n23)c1 5.3%
Cc1nn(-c2ccccc2)c(Cl)c1C(=O)Nc1ccccc1 -7.8%
CCOC(=O)CSc1ncc(-c2cccc(Cl)c2)cn1 -17.9%
CC(C)(C)c1cc2cccnc2n1Cc1ccccc1 -13.7%
CC1Cc2ccccc2N1CC(=O)Nc1ccc2c(c1)OC(F)(F)O2 (stereo unspecified) -0.7%
COc1cccc(C(=O)NNC(=O)c2ccccc2Br)c1 -16.2%
O=C1CCCC2=C1C(c1ccccc1)n1c(s/c(=C/c3cccc(F)c3)c1=O)=N2 (stereo unspecified) 0.6%
CCCCNC(=O)CCn1c(=S)[nH]c2cc3c(cc2c1=O)OCO3 -16.1%
COC(=O)c1ccc(C2C(Oc3ccccc3C)C(=O)N2CCc2ccc(OC)c(OC)c2)cc1 (stereo unspecified) 3.1%
Cc1cccc(CSc2nnc(NC(=O)CSc3nnc(C)s3)s2)c1 -21.1%
Cc1n[nH]c(=O)n1-c1ccc(Oc2ccccc2)cc1 22.6%
COc1cccc(NC(=O)c2nn(C34CC5CC(CC(C5)C3)C4)cc2[N+](=O)[O-])c1 14%
CCOC(=O)CSc1nc2sc3c(c2c(=O)[nH]1)CC(C)(C)OC3 4.9%
C=CCOc1c2ccc(C(=O)N(CC)c3ccc(OC)cc3)cc2nn1C 12.9%
COC(=O)c1c(CCl)noc1C(=O)NC(C)C -7%
CC(C)C(C)NC(=O)COc1ncnc2ccccc12 (stereo unspecified) 2.1%
Cc1cccc(COc2ccccc2/C=N/Nc2ccc([N+](=O)[O-])cc2)c1 15.8%
CC(Oc1ccc(-c2ccccc2)c(F)c1)c1ccn(S(=O)(=O)c2cccc3ccccc23)n1 (stereo unspecified) 1.3%
Cc1ccc(-c2nc3ccccc3[nH]2)cc1NC(=O)c1sc2ccccc2c1Cl -19%
Cc1ccc2nc(Nc3ccccc3O)nc(-c3ccccc3)c2c1 -0.7%
COc1ccc(CN(C(=O)CSc2nnc(-c3ccc(OC)c(OC)c3)o2)c2ccc(F)cc2)cc1 15.5%
CCn1cc(C(=O)N/N=C(/C)c2ccc(F)cc2)c(=O)c2cc(F)c(N3CCCC3)cc21 15.8%
CCC1(C)Cc2c(sc3nc4n(c(=O)c23)CCCS4)CO1 (stereo unspecified) -10.6%
COc1cccc(NC(=O)C2c3cc(OC)c(OC)cc3C(=O)N(C)C2c2cccnc2)c1 (stereo unspecified) 29%
O=C(/C=C/c1ccccc1)N/C(=C/c1ccccc1)C(=O)Nc1ccccc1O -50.9%
CSc1ccc(C#N)cc1NC(=O)c1cccc(Cl)c1 3.3%
COc1ccc(/C=C(/NC(=O)c2ccc(C)cc2)c2nc3ccccc3[nH]2)cc1OC 24.6%
O=C(NC1CCN(C(=S)NCc2ccco2)CC1)c1ccc(F)cc1 9.8%
O=C(Cc1ccc(S(=O)(=O)N2CCOCC2)s1)NCCC(c1ccccc1)c1ccccc1 4.8%
COc1ccccc1NC(=O)[C@H](COCc1ccccc1)NC(=O)OC(C)(C)C -9.9%
CC(=O)c1nn(-c2cccc(Br)c2)cc1C(=O)c1cccc2ccccc12 18.2%
O=C1c2cccc3cc(Br)cc(c23)C(=O)N1Nc1ccccc1 -0.3%
N#C/C(=C/c1ccc(Cl)cc1)NC(=O)c1ccccc1 -6.5%
O=C(/C=C/c1cc2c(cc1Br)OCO2)NCc1ccc(Cl)cc1 7.8%
CC(=O)NNc1cc(=O)c2c(=O)n(C)c(=O)n(C)c2[nH]1 -8.3%
COc1ccc(C(=S)Nc2ccccc2)cc1 2.8%
Cc1cc(C)c2c3c(sc2n1)C(c1ccccc1)C(C#N)=C(N)O3 (stereo unspecified) 7.5%
Cc1ccc(OCC(=O)Nc2cccc3c2CCCC3)cc1C -5.6%
COc1ccc2c(c1OC)C(=O)c1ccccc1C2=O 1%
C=CCNC(=S)NNc1ncnc2sc3c(c12)CC(C)(C)OC3 -11.6%
COc1ccccc1OCCNc1cc(N2CCOCC2)ccc1[N+](=O)[O-] 5.1%
O=C(NC1CCCCC1)c1cc([N+](=O)[O-])ccc1N1CCOCC1 -40.7%
c1ccc2c(C[n+]3csc4ccccc43)cccc2c1 1.4%

inhibition, active:
O=C(Nc1ncc2c(n1)CC(c1ccco1)CC2=O)c1ccc(Cl)cc1 (stereo unspecified) 100%
CCOC(=O)Cn1c(SC)nc2sc3c(c2c1=O)CC(C)(C)OC3 81.7%
COc1ccc(O)c(C=Nc2cc(C)on2)c1 73.6%
O=C(Nc1nc(-c2ccncc2)cs1)C1COc2ccccc2O1 (stereo unspecified) 55.6%
